Here are results for one sequence from paper PMC7862700, “An all-to-all approach to the identification of sequence-specific readers for epigenetic DNA modifications on cytosine”.

Holding throughout (assay): DAPPL (digital affinity profiling via proximity ligation, sequencing); 10 mM Tris-HCl pH 7.5, 50 mM NaCl, 1 mM DTT, 4% glycerol, room temperature, 30 min; GST-TFs on glutathione beads, 16-mer random dsDNA library, 0.1% formaldehyde crosslink after washing; high values mean tight binding
What all share (conditions): protein: recombinant; tags: N-terminal GST; dsDNA, one strand shown

For one assay, the target named is T1, ELK1 (Homo sapiens, UniProt P19419 1-428).
T1 sequence: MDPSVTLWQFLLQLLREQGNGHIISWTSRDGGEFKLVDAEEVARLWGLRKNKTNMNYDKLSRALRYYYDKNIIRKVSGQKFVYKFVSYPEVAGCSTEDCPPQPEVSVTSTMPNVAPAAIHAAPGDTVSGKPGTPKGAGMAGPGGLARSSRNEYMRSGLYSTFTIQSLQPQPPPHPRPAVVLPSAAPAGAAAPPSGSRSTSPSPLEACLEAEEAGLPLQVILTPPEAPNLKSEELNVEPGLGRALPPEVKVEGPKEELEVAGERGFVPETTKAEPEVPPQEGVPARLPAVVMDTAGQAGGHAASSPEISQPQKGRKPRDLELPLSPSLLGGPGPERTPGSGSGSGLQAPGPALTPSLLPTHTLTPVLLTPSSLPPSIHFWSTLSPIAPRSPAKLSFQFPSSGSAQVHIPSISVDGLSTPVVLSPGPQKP
The method in brief:
(§1)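 GST fusions of human transcription factors were expressed in yeast and captured with glutathione beads. Once given DNA barcodes and pooled alongside a tag-only sample, they were incubated for 30 min at room temperature with 200 nmole of a random double-stranded 16-mer DNA library in Tris/NaCl/DTT/glycerol buffer, then washed, crosslinked (0.1% formaldehyde), proximity-ligated, PCR-amplified and sequenced on an Illumina NextSeq500. The binding signal of each hexamer is its read frequency for a factor divided by its frequency for the tag-only sample.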

For a further assay, the target named is T2, GABPA (Homo sapiens, UniProt Q06546 1-454).
T2 sequence: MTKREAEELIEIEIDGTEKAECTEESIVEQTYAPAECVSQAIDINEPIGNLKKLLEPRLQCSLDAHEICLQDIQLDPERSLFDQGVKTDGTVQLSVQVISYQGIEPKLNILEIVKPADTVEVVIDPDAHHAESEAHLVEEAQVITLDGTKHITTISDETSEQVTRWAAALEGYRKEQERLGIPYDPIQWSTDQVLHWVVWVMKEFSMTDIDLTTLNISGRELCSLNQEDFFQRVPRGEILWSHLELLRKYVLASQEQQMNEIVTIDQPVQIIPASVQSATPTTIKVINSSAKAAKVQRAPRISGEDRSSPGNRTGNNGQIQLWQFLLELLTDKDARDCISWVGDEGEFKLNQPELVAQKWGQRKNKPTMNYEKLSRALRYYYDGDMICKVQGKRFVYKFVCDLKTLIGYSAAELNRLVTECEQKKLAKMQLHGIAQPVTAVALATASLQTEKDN
The method in brief:
as §1

Another assay has as its target T3, ERG (Homo sapiens, UniProt P11308 1-479).
T3 sequence: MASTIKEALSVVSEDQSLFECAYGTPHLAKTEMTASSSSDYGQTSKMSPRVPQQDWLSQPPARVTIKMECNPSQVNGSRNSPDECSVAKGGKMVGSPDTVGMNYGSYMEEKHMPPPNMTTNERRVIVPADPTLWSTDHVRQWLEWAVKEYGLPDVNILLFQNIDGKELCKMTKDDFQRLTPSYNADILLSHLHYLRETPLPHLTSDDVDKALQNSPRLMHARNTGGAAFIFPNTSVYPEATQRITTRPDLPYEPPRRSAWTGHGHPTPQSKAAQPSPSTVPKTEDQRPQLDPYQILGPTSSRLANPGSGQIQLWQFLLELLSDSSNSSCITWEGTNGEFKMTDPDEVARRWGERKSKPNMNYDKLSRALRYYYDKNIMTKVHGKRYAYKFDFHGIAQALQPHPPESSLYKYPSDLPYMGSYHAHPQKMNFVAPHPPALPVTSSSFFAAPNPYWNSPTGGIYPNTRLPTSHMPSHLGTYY
The method in brief:
as §1

In a further assay the target is ELF1 (Homo sapiens, UniProt P32519 1-619). The method in brief: as §1
ELF1, sequence (P32519 whole entry): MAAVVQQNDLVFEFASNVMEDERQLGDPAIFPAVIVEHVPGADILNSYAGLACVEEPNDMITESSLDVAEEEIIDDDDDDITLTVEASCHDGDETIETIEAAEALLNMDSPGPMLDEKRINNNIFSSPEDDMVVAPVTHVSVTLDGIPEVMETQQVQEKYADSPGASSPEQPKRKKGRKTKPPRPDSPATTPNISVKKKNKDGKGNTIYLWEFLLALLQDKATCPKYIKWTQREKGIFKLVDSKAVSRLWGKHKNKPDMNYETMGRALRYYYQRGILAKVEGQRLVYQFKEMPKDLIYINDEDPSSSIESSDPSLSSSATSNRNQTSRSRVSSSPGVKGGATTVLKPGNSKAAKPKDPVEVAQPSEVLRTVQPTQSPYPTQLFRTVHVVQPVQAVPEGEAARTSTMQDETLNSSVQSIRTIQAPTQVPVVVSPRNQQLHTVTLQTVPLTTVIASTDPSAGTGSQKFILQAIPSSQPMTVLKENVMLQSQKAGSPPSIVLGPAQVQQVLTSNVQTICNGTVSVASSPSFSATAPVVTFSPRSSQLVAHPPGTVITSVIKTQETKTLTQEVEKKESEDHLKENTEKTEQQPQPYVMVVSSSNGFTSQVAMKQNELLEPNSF
The target of a further assay is T4, EHF (Homo sapiens, UniProt Q9NZC4 1-300).
T4 sequence: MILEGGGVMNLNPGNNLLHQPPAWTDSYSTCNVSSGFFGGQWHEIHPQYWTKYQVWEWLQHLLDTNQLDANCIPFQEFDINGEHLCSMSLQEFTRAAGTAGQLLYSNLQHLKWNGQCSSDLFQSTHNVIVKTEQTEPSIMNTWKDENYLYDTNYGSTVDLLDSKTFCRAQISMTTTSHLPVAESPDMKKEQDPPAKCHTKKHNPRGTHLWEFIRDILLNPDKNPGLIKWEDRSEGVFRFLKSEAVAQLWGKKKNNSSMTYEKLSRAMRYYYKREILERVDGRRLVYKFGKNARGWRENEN
A digest of the protocol: as §1

The target of the next assay is SPIB (Homo sapiens, UniProt Q01892 1-262). The method in brief: as §1
SPIB, sequence (Q01892 whole entry): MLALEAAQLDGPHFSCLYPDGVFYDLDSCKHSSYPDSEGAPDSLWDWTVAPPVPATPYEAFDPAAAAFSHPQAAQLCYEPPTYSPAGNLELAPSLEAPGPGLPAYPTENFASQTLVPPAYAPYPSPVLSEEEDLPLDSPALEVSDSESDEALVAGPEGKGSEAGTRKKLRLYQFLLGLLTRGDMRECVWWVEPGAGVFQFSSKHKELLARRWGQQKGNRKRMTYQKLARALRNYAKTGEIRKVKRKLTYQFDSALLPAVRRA
The next assay has as its target T5, FEV (Homo sapiens, UniProt Q99581 1-238).
T5 sequence: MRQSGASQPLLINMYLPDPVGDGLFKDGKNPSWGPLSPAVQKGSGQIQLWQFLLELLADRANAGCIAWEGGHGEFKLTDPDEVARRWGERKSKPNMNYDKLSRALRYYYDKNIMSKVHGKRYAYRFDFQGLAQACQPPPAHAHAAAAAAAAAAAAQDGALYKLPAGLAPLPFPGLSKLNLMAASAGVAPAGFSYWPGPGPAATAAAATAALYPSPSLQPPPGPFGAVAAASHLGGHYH
The method in brief:
as §1

The target in a further assay is ETV5 (Homo sapiens, UniProt P41161 1-510). The method in brief: as §1
ETV5, sequence (P41161 whole entry): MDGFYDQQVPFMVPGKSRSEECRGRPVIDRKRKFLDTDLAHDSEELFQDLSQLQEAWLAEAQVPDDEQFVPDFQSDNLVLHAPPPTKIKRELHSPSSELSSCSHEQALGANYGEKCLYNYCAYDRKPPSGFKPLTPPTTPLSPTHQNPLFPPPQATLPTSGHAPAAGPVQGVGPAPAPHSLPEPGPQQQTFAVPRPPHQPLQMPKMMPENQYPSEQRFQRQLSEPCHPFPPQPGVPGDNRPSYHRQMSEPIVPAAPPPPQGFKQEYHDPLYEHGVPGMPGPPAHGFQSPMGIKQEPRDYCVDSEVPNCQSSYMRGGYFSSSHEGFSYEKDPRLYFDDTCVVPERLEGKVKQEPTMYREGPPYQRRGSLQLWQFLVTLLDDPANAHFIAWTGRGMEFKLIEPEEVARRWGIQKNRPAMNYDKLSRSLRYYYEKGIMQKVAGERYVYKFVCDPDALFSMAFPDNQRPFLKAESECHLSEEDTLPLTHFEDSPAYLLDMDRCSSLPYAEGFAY
Another assay has as its target ELF4 (Homo sapiens, UniProt Q99607 1-663). The method in brief: as §1
A further assay deals with T6, ETV2 (Homo sapiens, UniProt O00321 1-342).
T6 sequence: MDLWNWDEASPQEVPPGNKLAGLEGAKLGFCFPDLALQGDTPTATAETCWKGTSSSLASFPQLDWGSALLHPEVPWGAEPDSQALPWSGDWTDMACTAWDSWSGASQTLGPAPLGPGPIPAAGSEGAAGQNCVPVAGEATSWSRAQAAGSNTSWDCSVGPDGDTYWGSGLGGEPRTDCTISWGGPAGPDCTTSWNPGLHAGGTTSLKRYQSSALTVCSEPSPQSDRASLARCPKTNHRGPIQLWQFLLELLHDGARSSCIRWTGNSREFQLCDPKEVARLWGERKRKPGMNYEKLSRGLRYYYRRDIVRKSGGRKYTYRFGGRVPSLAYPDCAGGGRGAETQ
A digest of the protocol:
as §1

The target of another assay is T7, ELF3 (Homo sapiens, UniProt P78545 1-371).
T7 sequence: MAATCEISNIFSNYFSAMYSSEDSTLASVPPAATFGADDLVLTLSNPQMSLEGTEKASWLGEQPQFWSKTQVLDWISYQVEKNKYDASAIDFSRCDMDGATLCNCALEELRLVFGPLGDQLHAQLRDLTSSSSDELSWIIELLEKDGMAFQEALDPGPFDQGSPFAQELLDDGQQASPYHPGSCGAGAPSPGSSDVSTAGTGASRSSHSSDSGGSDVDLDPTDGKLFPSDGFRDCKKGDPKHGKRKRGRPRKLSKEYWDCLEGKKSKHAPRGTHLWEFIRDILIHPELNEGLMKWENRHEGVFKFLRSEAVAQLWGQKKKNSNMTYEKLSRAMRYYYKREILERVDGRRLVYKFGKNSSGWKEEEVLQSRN
The method in brief:
as §1

For another assay, the target named is ETV1 (Homo sapiens, UniProt P50549 1-477). A digest of the protocol:
as §1

In a further assay the target is T8, ERF (Homo sapiens, UniProt P50548 1-548).
T8 sequence: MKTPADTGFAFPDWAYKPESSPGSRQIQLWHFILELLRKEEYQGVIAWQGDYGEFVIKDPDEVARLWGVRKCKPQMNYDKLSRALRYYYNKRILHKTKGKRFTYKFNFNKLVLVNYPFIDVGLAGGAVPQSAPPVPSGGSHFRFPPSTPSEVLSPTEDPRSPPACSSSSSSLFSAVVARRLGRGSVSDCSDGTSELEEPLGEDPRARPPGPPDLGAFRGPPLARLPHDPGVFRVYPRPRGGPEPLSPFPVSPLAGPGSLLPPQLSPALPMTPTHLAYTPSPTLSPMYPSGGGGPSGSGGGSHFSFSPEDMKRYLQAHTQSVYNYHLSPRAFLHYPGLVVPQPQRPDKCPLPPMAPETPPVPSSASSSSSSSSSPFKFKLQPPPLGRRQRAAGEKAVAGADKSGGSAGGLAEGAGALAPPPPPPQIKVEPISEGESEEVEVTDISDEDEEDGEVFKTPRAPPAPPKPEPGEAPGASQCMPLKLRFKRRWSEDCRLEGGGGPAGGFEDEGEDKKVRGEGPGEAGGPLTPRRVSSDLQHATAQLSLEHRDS
A digest of the protocol: as §1

The next assay has as its target T9, ETV3L (Homo sapiens, UniProt Q6ZN32 1-361).
T9 sequence: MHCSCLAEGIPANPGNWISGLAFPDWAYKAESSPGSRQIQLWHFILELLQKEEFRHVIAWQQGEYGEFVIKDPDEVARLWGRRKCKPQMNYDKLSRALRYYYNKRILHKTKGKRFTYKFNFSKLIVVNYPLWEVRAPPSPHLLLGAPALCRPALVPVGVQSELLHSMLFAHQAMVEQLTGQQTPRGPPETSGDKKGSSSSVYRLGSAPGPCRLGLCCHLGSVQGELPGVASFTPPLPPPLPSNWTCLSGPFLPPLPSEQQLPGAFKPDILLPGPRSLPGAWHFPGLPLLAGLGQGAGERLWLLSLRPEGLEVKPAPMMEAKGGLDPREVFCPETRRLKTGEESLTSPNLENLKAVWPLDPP
The method in brief: as §1

The target in the next assay is T10, ETS2 (Homo sapiens, UniProt P15036 1-469).
T10 sequence: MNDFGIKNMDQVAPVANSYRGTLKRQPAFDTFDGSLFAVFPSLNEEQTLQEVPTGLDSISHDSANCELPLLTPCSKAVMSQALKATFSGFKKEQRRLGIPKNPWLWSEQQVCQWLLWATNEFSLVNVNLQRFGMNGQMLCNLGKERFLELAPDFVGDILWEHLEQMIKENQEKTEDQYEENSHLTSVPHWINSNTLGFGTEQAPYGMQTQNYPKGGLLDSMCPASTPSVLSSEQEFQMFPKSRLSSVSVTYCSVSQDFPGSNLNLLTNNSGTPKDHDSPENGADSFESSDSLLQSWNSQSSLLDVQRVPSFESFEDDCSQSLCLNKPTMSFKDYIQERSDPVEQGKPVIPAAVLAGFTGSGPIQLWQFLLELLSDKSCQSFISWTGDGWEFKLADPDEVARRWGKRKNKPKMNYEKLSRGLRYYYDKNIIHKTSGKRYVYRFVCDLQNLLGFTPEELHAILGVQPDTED
A digest of the protocol: as §1

The next assay concerns the target T11, SPDEF (Homo sapiens, UniProt O95238 1-335).
T11 sequence: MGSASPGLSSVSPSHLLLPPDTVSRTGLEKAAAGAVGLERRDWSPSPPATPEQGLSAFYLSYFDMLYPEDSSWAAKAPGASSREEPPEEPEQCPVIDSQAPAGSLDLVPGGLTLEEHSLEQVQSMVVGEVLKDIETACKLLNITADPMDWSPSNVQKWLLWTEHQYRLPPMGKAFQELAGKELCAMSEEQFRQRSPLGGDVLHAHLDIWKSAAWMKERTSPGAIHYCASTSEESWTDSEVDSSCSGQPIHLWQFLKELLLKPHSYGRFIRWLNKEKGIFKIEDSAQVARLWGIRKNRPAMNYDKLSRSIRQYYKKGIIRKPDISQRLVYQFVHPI
A digest of the protocol: as §1

The target in a further assay is T12, ETV7 (Homo sapiens, UniProt Q9Y603 1-341).
T12 sequence: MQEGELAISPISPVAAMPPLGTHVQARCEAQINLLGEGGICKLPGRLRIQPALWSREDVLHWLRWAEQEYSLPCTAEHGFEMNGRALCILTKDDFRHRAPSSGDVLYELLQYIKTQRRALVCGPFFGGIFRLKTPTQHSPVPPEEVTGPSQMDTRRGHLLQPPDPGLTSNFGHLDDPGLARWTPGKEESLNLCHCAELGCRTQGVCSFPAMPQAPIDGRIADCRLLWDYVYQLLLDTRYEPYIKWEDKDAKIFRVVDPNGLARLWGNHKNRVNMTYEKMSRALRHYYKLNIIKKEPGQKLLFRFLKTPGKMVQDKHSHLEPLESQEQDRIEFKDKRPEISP
A digest of the protocol:
as §1

The next assay concerns the target T13, ETV3 (Homo sapiens, UniProt P41162-2 1-143).
T13 sequence: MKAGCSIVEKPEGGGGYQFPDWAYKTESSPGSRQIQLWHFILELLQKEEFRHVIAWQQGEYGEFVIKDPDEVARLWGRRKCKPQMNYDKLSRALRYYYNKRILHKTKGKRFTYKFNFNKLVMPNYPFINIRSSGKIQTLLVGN
The method in brief:
as §1

Another assay concerns the target ETV6 (Homo sapiens, UniProt P41212 1-452). A digest of the protocol: as §1

ETV1, sequence (P50549 whole entry): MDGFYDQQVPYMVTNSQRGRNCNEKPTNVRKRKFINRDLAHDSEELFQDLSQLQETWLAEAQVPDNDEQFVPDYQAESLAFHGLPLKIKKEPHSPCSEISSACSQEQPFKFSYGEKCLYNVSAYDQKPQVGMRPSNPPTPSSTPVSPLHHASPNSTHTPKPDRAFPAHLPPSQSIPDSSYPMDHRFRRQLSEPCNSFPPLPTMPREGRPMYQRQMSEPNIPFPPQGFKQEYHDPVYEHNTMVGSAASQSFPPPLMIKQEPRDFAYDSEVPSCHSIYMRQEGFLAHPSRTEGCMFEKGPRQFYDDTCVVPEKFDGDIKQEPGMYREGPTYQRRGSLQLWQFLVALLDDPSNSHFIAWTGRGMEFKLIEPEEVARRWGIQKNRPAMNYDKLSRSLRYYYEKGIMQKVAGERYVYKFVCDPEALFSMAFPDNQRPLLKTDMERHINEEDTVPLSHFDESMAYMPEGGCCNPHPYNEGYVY
ETV6, sequence (P41212 whole entry): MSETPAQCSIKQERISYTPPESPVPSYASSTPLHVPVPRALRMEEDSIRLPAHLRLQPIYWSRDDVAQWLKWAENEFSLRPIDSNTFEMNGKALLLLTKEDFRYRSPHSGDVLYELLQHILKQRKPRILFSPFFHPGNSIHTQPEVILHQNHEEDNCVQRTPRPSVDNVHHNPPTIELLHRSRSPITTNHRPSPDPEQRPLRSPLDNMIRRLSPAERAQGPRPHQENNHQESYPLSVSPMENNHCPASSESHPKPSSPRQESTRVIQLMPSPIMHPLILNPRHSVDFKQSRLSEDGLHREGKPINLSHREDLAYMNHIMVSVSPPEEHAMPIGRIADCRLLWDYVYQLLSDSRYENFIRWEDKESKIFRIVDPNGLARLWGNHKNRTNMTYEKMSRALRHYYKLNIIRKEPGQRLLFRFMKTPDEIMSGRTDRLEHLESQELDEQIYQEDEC
ELF4, sequence (Q99607 whole entry): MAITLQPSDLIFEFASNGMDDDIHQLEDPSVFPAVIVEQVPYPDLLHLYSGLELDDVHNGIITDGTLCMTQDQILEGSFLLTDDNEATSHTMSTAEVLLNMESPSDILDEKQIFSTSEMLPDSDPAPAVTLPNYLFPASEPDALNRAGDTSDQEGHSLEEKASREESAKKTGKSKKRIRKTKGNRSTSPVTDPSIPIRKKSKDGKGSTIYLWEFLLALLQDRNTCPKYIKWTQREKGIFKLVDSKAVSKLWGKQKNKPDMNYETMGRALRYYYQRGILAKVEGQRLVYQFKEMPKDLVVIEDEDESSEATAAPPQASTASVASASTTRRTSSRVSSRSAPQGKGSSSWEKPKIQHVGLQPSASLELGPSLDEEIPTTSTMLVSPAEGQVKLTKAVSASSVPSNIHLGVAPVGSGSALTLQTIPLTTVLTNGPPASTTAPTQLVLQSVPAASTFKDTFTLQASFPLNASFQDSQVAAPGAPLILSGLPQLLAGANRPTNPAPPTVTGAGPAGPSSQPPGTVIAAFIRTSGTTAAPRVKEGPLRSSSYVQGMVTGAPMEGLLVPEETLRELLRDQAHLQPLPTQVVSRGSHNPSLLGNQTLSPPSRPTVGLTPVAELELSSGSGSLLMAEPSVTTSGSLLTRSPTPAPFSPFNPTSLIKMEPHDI

TGCGCC: the binding signal was 1.21 fold enrichment (6-mer frequency, TF over GST control) with ELK1; 1.19 fold enrichment (6-mer frequency, TF over GST control) with GABPA; 1.2 fold enrichment (6-mer frequency, TF over GST control) with ERG; 1.14 fold enrichment (6-mer frequency, TF over GST control) with ELF1; 1.08 fold enrichment (6-mer frequency, TF over GST control) in the assay with EHF; 1.27 fold enrichment (6-mer frequency, TF over GST control) in the assay with SPIB. The binding signal in the assay with FEV is 1.16 fold enrichment (6-mer frequency, TF over GST control); with ETV5, 1.04 fold enrichment (6-mer frequency, TF over GST control); in the assay with ELF4, 1.19 fold enrichment (6-mer frequency, TF over GST control); in the assay with ETV2, 1.18 fold enrichment (6-mer frequency, TF over GST control); with ELF3, 1.03 fold enrichment (6-mer frequency, TF over GST control); in the assay with ETV1 it was 1.23 fold enrichment (6-mer frequency, TF over GST control). Besides, the binding signal with ERF was 1.12 fold enrichment (6-mer frequency, TF over GST control); in the assay with ETV3L it was 1.27 fold enrichment (6-mer frequency, TF over GST control); with ETS2, 1.14 fold enrichment (6-mer frequency, TF over GST control); with SPDEF, 1.07 fold enrichment (6-mer frequency, TF over GST control); with ETV7, 1.09 fold enrichment (6-mer frequency, TF over GST control); in the assay with ETV3, 1.15 fold enrichment (6-mer frequency, TF over GST control). The binding signal with ETV6 was 1.27 fold enrichment (6-mer frequency, TF over GST control).
